# Article PMC5540273 (PLoS ONE, 2017)
# Columns and labels:
# Conditions in all cases: concentration: 1 μM, replicates: in singlicate; n = 1
# [1] = test system: CHEK1
# [2] = test system: CHEK2
# [3] = test system: CIT
# [4] = test system: CLK1
# [5] = test system: CLK2
# [6] = test system: CLK3
# [7] = test system: CLK4
# [8] = test system: CSF1R-autoinhibited
# [9] = test system: CSF1R
# [10] = test system: CSK
# [11] = test system: CSNK1A1L
# [12] = test system: CSNK1A1
# [13] = test system: CSNK1D
# [14] = test system: CSNK1E
# [15] = test system: CSNK1G1
# [16] = test system: CSNK1G2
# [17] = test system: CSNK1G3
# [18] = test system: CSNK2A1
# [19] = test system: CSNK2A2
# [20] = test system: T1, CTK
# T1 construct: gene MATK
# 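Note: KINOMEscan kinase panel screen.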
SMILES,%Inh [1] [%],%Inh [2] [%],%Inh [3] [%],%Inh [4] [%],%Inh [5] [%],%Inh [6] [%],%Inh [7] [%],%Inh [8] [%],%Inh [9] [%],%Inh [10] [%],%Inh [11] [%],%Inh [12] [%],%Inh [13] [%],%Inh [14] [%],%Inh [15] [%],%Inh [16] [%],%Inh [17] [%],%Inh [18] [%],%Inh [19] [%],%Inh [20] [%]
Nc1nc(-c2ccc3c(N)n[nH]c3c2)cc(N2CCCC2)n1 [GSK2227430],9,0,0,26,1,0,36,0,2,0,0,0,0,25,0,0,19,0,4,0
Cl.Oc1cccc(Nc2ccnc3cc(-c4ccncc4)ccc23)c1 [GW494601],0,42,68,9,0,0,33,41,91.9,65,42,55,28,45,40,0,22,0,0,0
CC(C)(C)n1cnc2c(N)ncnc21 [SKF-97359],0,2,32,14,0,0,11,28,0,0,16,40,0,39,0,0,2,0,0,21
C[C@@H](Oc1cc(-n2cnc3ccc(NC(=O)NC(C)(C)C)cc32)sc1C(N)=O)c1ccccc1Cl [GSK346294],10,19,0,18,7,22,40,15,6,1,6,0,3,19,0,0,32,2,0,0
CNc1ncnc2[nH]ncc12 [SKF-18355],0,0,9,19,8,9,0,0,0,0,0,14,0,32,0,0,11,0,3,18
O=C1NC(=O)C(N2CCc3ccccc32)=C1c1cccc(Cl)c1 [SB-408010],0,7,0,0,0,0,21,16,0,11,0,19,0,0,5,0,0,0,13,53
CN1c2ccc(NCc3ccc(F)cc3)cc2-c2c(cnn2C)S1(=O)=O,0,0,0,0,0,0,0,1,0,0,0,0,2,3,0,0,0,0,0,0
Cc1c(Cn2c(C)nn3c(=O)cc(N4CCOC(C)C4)nc23)cccc1C(F)(F)F (stereo not shown) [GSK2344444],10,0,9,29,0,0,13,0,0,0,0,0,0,0,0,0,18,12,9,2
